Data from PubChem BioAssay (NCI).
About 83,000 compounds went through this panel and 20% of them were active in at least one assay; those are over-represented in the sample as a whole.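 Method: cells in 96-well plates; compound added at one concentration; 48 h incubation; percent growth measured; values under 10 scored active.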 Active and inactive are the calls of the source.

Assays:
Assay in all cases: NCI-60 one-dose screen, 48 h (100 = growth as untreated, 0 = no growth, -100 = all killed)
Details in all cases: 10 µM unless noted
[1] = tested on: SK-MEL-2 melanoma
[2] = tested on: SN12C renal
[3] = tested on: UO-31 renal
[4] = tested on: TK-10 renal
[5] = tested on: ACHN renal
[6] = tested on: CAKI-1 renal
[7] = tested on: A498 renal
[8] = tested on: CCRF-CEM leukemia
[9] = tested on: MOLT-4 leukemia
[10] = tested on: SR leukemia
[11] = tested on: RPMI-8226 leukemia
[12] = tested on: OVCAR-8 ovarian
[13] = tested on: OVCAR-5 ovarian
[14] = tested on: OVCAR-4 ovarian
[15] = tested on: SK-OV-3 ovarian
[16] = tested on: IGROV1 ovarian
[17] = tested on: OVCAR-3 ovarian
[18] = tested on: HS 578T breast
[19] = tested on: NCI/ADR-RES ovarian

Row | Compound | growth [1] | growth [2] | growth [3] | growth [4] | growth [5] | growth [6] | growth [7] | growth [8] | growth [9] | growth [10] | growth [11] | growth [12] | growth [13] | growth [14] | growth [15] | growth [16] | growth [17] | growth [18] | growth [19]
1 | O=C1c2cccnc2C(=O)c2c1c(C(=O)OCCCN1CCCCC1)c1ccccn21 | -47.3% (active) | -57.6% (active) | -19.5% (active) | -11.1% (active) | -55.2% (active) | -24% (active) | 11.1% (inactive) | -17% (active) | -7.64% (active) | -15.8% (active) | -28.3% (active) | -32% (active) | -19.2% (active) | -61.8% (active) | -40.6% (active) | -5% (active) | 0.168% (active) | -16% (active) | -13.3% (active)
2 | Cc1ccccc1CNc1c2ccccc2nc2ccccc12 | 40.2% (inactive) | 24.3% (inactive) | 15.5% (inactive) | 38.7% (inactive) | 11.6% (inactive) | 25.1% (inactive) | -2.25% (active) | 17.6% (inactive) | 8.85% (active) | 2.71% (active) | – | 21% (inactive) | 36.7% (inactive) | 32.9% (inactive) | 40.8% (inactive) | 14.8% (inactive) | 31.3% (inactive) | 35.7% (inactive) | 24.9% (inactive)
3 | COc1ccc2c(c1)c(-c1ccc(-c3cn(C)c4ccc(OC)cc34)[nH]1)cn2C | 45.3% (inactive) | 31.7% (inactive) | -47.3% (active) | 35.7% (inactive) | -44.6% (active) | 25.6% (inactive) | 71.8% (inactive) | -5.64% (active) | 27.7% (inactive) | -10.7% (active) | 2.15% (active) | 7.19% (active) | 30.9% (inactive) | -40.3% (active) | 50.9% (inactive) | 23.1% (inactive) | -42% (active) | – | 3.06% (active)
4 | C=CC(=O)NCCOc1cccc(Nc2cc(NCCCNC(=O)C3CCC3)c(Br)cn2)c1 | -43.8% (active) | 3.07% (active) | -42.2% (active) | -43.4% (active) | 7.24% (active) | -38.2% (active) | -54% (active) | 1.92% (active) | -10.5% (active) | -10.1% (active) | -22.8% (active) | 4.84% (active) | 2.75% (active) | -20.6% (active) | -54.4% (active) | 2.28% (active) | -25.5% (active) | -18.4% (active) | 39.5% (inactive)
5 | O=C1NC(=O)c2c1c1c3ccccc3[nH]c1c1oc3cc(Br)ccc3c21 | 96.9% (inactive) | 78.7% (inactive) | 36.9% (inactive) | 126% (inactive) | 55.2% (inactive) | 38.7% (inactive) | 26.5% (inactive) | 50.9% (inactive) | 40.4% (inactive) | 24.4% (inactive) | 63.1% (inactive) | 81.8% (inactive) | 98.9% (inactive) | 77.4% (inactive) | 93.8% (inactive) | 36.2% (inactive) | 89.9% (inactive) | 77.3% (inactive) | 77.3% (inactive)
6 | CCOC(=O)C(=Cc1cccc(C#N)c1)C(=O)OCC | 59.9% (inactive) | 79.8% (inactive) | – | 35.9% (inactive) | 23.7% (inactive) | 79.9% (inactive) | 122% (inactive) | 28.5% (inactive) | 50% (inactive) | 7.73% (active) | 15.1% (inactive) | 71.6% (inactive) | 60.1% (inactive) | 88.2% (inactive) | 91.3% (inactive) | 59.8% (inactive) | 61.2% (inactive) | 93.9% (inactive) | 47.6% (inactive)
7 | NC(CSC(c1ccccc1)(c1ccccc1)c1ccc2c(c1)OCO2)C(=O)O (centres undefined) | -14.6% (active) | 36.7% (inactive) | 53% (inactive) | 69.8% (inactive) | 53% (inactive) | 37% (inactive) | 34.3% (inactive) | -6.86% (active) | 7.18% (active) | 5.57% (active) | -7.99% (active) | 19.4% (inactive) | 41% (inactive) | – | 15.2% (inactive) | 42.2% (inactive) | 3.46% (active) | 15.7% (inactive) | 53.9% (inactive)
8 | Brc1ccc(-c2cnc3nonc3n2)cc1 | 88.9% (inactive) | 96.1% (inactive) | 63.6% (inactive) | 96.3% (inactive) | 76.9% (inactive) | 59.7% (inactive) | 96.7% (inactive) | 30% (inactive) | 37.5% (inactive) | 19.9% (inactive) | 31.1% (inactive) | 80.5% (inactive) | 122% (inactive) | 42.7% (inactive) | 110% (inactive) | 81.1% (inactive) | 9.13% (active) | 87.3% (inactive) | 79.7% (inactive)
9 | CC(=O)N/C(=C1/OC(C(O)C(O)C(O)CO)CN1C)[P+](c1ccccc1)(c1ccccc1)c1ccccc1 (centres undefined) | 99.5% (inactive) | 96.2% (inactive) | 79.4% (inactive) | 104% (inactive) | 100% (inactive) | 90.6% (inactive) | 120% (inactive) | 97.1% (inactive) | 102% (inactive) | 95.3% (inactive) | 99.7% (inactive) | 102% (inactive) | 99.5% (inactive) | 97.2% (inactive) | 93.8% (inactive) | 101% (inactive) | 112% (inactive) | 114% (inactive) | 101% (inactive)
10 | O=C(/C=C/c1cccc(Cl)c1)c1cccc(OCCCCOc2cccc(C(=O)/C=C/c3cccc(Cl)c3)c2)c1 | 103% (inactive) | 92.9% (inactive) | 72% (inactive) | 109% (inactive) | 100% (inactive) | 75.7% (inactive) | 96.9% (inactive) | 84.4% (inactive) | 89% (inactive) | 39.5% (inactive) | -26.8% (active) | 97.3% (inactive) | 109% (inactive) | 93.3% (inactive) | 113% (inactive) | 88.9% (inactive) | 91.9% (inactive) | 95.8% (inactive) | 99.7% (inactive)
11 | CCOC(=O)C1=C(c2ccccc2)N=c2s/c(=C/c3ccc(Br)cc3)c(=O)n2C1c1ccc(O)cc1 (centres undefined) | 95.9% (inactive) | 85.2% (inactive) | 78.5% (inactive) | 91.7% (inactive) | 104% (inactive) | 62.2% (inactive) | 73.2% (inactive) | 83% (inactive) | 68% (inactive) | 54.8% (inactive) | 74.1% (inactive) | 89.2% (inactive) | 105% (inactive) | 75.1% (inactive) | 104% (inactive) | 93.1% (inactive) | 86.1% (inactive) | 84.4% (inactive) | 99.5% (inactive)
12 | O=C1/C(=C/c2cccc([N+](=O)[O-])c2)COc2ccc(O)cc21 | 91.3% (inactive) | 13.1% (inactive) | 22.4% (inactive) | 87% (inactive) | 6.88% (active) | 52.8% (inactive) | 102% (inactive) | 0.606% (active) | 18.2% (inactive) | 8.9% (active) | -22.9% (active) | 31.2% (inactive) | 54.8% (inactive) | 74.4% (inactive) | 111% (inactive) | 33.8% (inactive) | 34.4% (inactive) | 33.7% (inactive) | 42% (inactive)
13 | COc1ccc2nc3ccccc3c(NCc3ccccc3)c2c1 | 47.9% (inactive) | 22.4% (inactive) | 13.8% (inactive) | 38.7% (inactive) | 12.8% (inactive) | 25.8% (inactive) | -14.3% (active) | 33.4% (inactive) | 8.01% (active) | 4.27% (active) | -30.9% (active) | 28.2% (inactive) | 29% (inactive) | 40.8% (inactive) | 44.5% (inactive) | 16.4% (inactive) | 41% (inactive) | 25.2% (inactive) | 18.3% (inactive)
14 | COc1ccc(C2=NN(C(C)=O)C(c3ccc(Oc4ccnc5cc(Cl)ccc45)c(OC)c3)C2)cc1 (centres undefined) | 42.4% (inactive) | 68.7% (inactive) | 70% (inactive) | 36.6% (inactive) | 22.9% (inactive) | 47.9% (inactive) | 66.3% (inactive) | 85.7% (inactive) | 78.9% (inactive) | 74.4% (inactive) | 77.1% (inactive) | 24% (inactive) | 84.4% (inactive) | -17.2% (active) | 24.5% (inactive) | 79.7% (inactive) | 37.1% (inactive) | 58.9% (inactive) | 44.7% (inactive)
15 | COc1ccc(-c2cc(-c3cc(OC)c(OC)c(OC)c3)c(C#N)c(=O)n2CCCCCC(=O)NO)cc1 | 102% (inactive) | 89.2% (inactive) | 62.4% (inactive) | 106% (inactive) | 88.3% (inactive) | 79.9% (inactive) | 54% (inactive) | 85.7% (inactive) | 96.6% (inactive) | – | 72.8% (inactive) | 87% (inactive) | 108% (inactive) | – | 122% (inactive) | 101% (inactive) | 101% (inactive) | 85.2% (inactive) | 96.1% (inactive)
